About 83,000 compounds went through this panel and 20% of them were active in at least one assay; those are over-represented in the sample as a whole.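 Method: cells in 96-well plates; compound added at one concentration; 48 h incubation; percent growth measured; values under 10 scored active.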 Active and inactive are the calls of the source.
These compounds were tested on SK-MEL-2 melanoma (assay: NCI-60 one-dose screen, 48 h (100 = growth as untreated, 0 = no growth, -100 = all killed)). Details: 10 µM unless noted.
With COc1ccc(C/C(=C(\C)c2ccc(OCCN3CCCC3)cc2)c2ccc(OCCN3CCCC3)cc2)cc1 the growth was 102% (inactive). With CCOC(=O)Oc1c(OC)cc(C(=O)c2ccc(OC)c(O)c2OC)cc1OC the growth was 24.8% (inactive). With CCCCOc1ccc(/C(C)=N/Nc2cc(C)nc3ccc(Br)cc23)cc1 the growth was 108% (inactive). O=[N+]([O-])c1cc(Br)c2cccc3c2c1CC3 was tested, and the growth was 118% (inactive). CC(Oc1ccc(C(=O)O)cc1C(F)(F)F)c1ccc(Oc2ccccc2)cn1 (stereo unspecified) was tested, and the growth was 123% (inactive). In the case of CCN1CCN(CCNc2nccc(-c3c(-c4cccc(OC)c4)nc4occn34)n2)S1(=O)=O, the growth is reported as 93.6% (inactive). In the case of Cn1c2ccccc2c2c3c(c4c5ccccc5n(C)c4c21)C(=O)OC3, the growth is reported as 107% (inactive). In the case of COc1cc2c(cc1OC)C(=O)/C(=C/c1cc(C)c(O)c(C)c1)S2, the growth is reported as 42.6% (inactive). With O=C(/C=C/c1ccc(F)cc1)c1ccc(NC(=O)N2CCN(c3cc4c(cc3F)c(=O)c(C(=O)O)cn4C3CC3)CC2)cc1 the growth was 105% (inactive). O=C1c2ccc3c4c(ccc(c24)C(=O)N1CCCNCc1ccccc1Cl)C(=O)N(CCCNCc1ccccc1Cl)C3=O was tested, and the growth was -60.6% (active). With Cc1cccc(NC(=O)Nc2ccc(-n3cnc4cc(-c5ccc(O)cc5)ccc43)cc2)c1 the growth was 18.1% (inactive). c1ccc(-c2cn3c(ccc4ccccc43)n2)cc1 was tested, and the growth was 40.3% (inactive). For COc1cc2oc(-c3cccc(C(=O)Nc4ccccc4)c3)cc(=O)c2c(O)c1OC, the growth was 65% (inactive). For Cc1ccc(/C=N/NC(=O)CSc2nc3ccccc3c(=O)n2Cc2ccc(S(N)(=O)=O)cc2)cc1, the growth was 94% (inactive). C#CCNC(=O)c1cccc2c1cc(C)n2-c1nc2c(c(NCc3ccccc3)n1)CCCC2 was tested, and the growth was -38% (active). In the case of COc1ccccc1NC(=O)C1CC(c2ccc(F)cc2)=NO1 (stereo unspecified), the growth is reported as 103% (inactive). O=C1Nc2cc(-c3ccc(NC(=O)c4ccccc4)cc3)ccc2/C1=C/c1ccc[nH]1 was tested, and the growth was 102% (inactive). In the case of C=CC(=O)N[C@@H](/C=C/C(=O)OCC)Cc1ccc(-c2cc(Cl)cc(Cl)c2)cc1, the growth is reported as 14.1% (inactive). In the case of Cc1ccc(NC(=O)c2cc(-c3nc4ccccc4s3)c(=O)n(NS(=O)(=O)c3ccc(Cl)cc3)c2N)cc1, the growth is reported as 103% (inactive). With O=C1Nc2cc(-c3ccc(NC(=O)C4CC4)cc3)ccc2/C1=C/c1ccc[nH]1 the growth was 109% (inactive). O=S(=O)(NCCNc1nccc(-c2c(-c3cccc(F)c3)nc3sccn23)n1)c1ccccc1 was tested, and the growth was 51.8% (inactive). With O=C(NCCNc1nccc(-c2c(-c3cccc(F)c3)nc3sccn23)n1)c1ccc(Cl)cc1 the growth was 62.5% (inactive). COc1cc2oc(-c3cccc(C(=O)Nc4ccc(Cl)cc4)c3)cc(=O)c2c(O)c1OC was tested, and the growth was 83.1% (inactive). For O=C1OC(Cc2ccccc2)C1c1ccccc1 (stereo unspecified), the growth was 102% (inactive). For CC(=O)Nc1ccc(-n2cnc3cc(-c4ccc(OCCN5CCCCC5)cc4)ccc32)cc1, the growth was 119% (inactive). With O=C(N/N=C/c1ccc(Oc2ccccc2)cc1)c1cnn2c1NC(c1ccccc1)C2 (stereo unspecified) the growth was 4.54% (active). With CCN(CC)CC[n+]1cc2cc(OC)c(OC)cc2c2ccc3cc4c(cc3c21)OCO4 the growth was 14.8% (inactive). In the case of O=Cc1cc2ccccc2nc1Oc1ccc(C(F)(F)F)cc1, the growth is reported as 101% (inactive). For Cc1cc2nc3c4cc(C=O)ccc4n(CCN(C)C)c3nc2cc1C, the growth was 11.7% (inactive). In the case of N#Cc1cccc(-c2ccc3c(c2)NC(=O)/C3=C\c2ccc[nH]2)c1, the growth is reported as 81.2% (inactive). With CCc1c(Cl)nc(N)nc1Nc1ccc(C)c(C)c1 the growth was 99.3% (inactive). For COc1cc(NC(C)CCCNC(=O)CCC(=O)NCCCNCCCCCCCCCCNCCCNC(=O)CCC(=O)NCCCC(C)Nc2cc(OC)cc3cccnc23)c2ncccc2c1 (stereo unspecified), the growth was 93.4% [8 µM] (inactive). With Cc1ccccc1NS(=O)(=O)c1cccc(C(=O)Nc2ccc(Br)cc2)c1 the growth was 42.9% [25 µM] (inactive). COc1cc(/C=C\C(=O)O)ccc1OCc1ccccc1 was tested, and the growth was 93.5% (inactive). In the case of CCCCCCCCOc1ccc(/C=N/Nc2cc(C)nc3ccc(Br)cc23)cc1, the growth is reported as 96.2% (inactive). With S=c1cc(S)c2cc(Br)ccc2[nH]1 the growth was 93.9% (inactive). With CCOC(=O)CSc1nc2ccccc2c(=O)n1Cc1ccc(S(N)(=O)=O)cc1 the growth was 111% (inactive). For C=C1C(=O)O[C@H]2[C@H]1CC/C(COC(=O)NCc1c[nH]c3ccc(Cl)cc13)=C\CC[C@@]1(C)O[C@@H]21, the growth was -6.51% (active).

These compounds were tested on EKVX NSCLC in the same assay as above. Details: 10 µM unless noted.
With COc1ccc(C/C(=C(\C)c2ccc(OCCN3CCCC3)cc2)c2ccc(OCCN3CCCC3)cc2)cc1 the growth was 81.3% (inactive). For CCOC(=O)Oc1c(OC)cc(C(=O)c2ccc(OC)c(O)c2OC)cc1OC, the growth was 58.9% (inactive). CCCCOc1ccc(/C(C)=N/Nc2cc(C)nc3ccc(Br)cc23)cc1 was tested, and the growth was 88.2% (inactive). In the case of O=[N+]([O-])c1cc(Br)c2cccc3c2c1CC3, the growth is reported as 109% (inactive). CC(Oc1ccc(C(=O)O)cc1C(F)(F)F)c1ccc(Oc2ccccc2)cn1 (stereo unspecified) was tested, and the growth was 103% (inactive). With CCN1CCN(CCNc2nccc(-c3c(-c4cccc(OC)c4)nc4occn34)n2)S1(=O)=O the growth was 90.9% (inactive). In the case of Cn1c2ccccc2c2c3c(c4c5ccccc5n(C)c4c21)C(=O)OC3, the growth is reported as 88.1% (inactive). With COc1cc2c(cc1OC)C(=O)/C(=C/c1cc(C)c(O)c(C)c1)S2 the growth was 40.8% (inactive). O=C(/C=C/c1ccc(F)cc1)c1ccc(NC(=O)N2CCN(c3cc4c(cc3F)c(=O)c(C(=O)O)cn4C3CC3)CC2)cc1 was tested, and the growth was 94.5% (inactive). O=C1c2ccc3c4c(ccc(c24)C(=O)N1CCCNCc1ccccc1Cl)C(=O)N(CCCNCc1ccccc1Cl)C3=O was tested, and the growth was -46.7% (active). For Cc1cccc(NC(=O)Nc2ccc(-n3cnc4cc(-c5ccc(O)cc5)ccc43)cc2)c1, the growth was 35.8% (inactive). c1ccc(-c2cn3c(ccc4ccccc43)n2)cc1 was tested, and the growth was 73.2% (inactive). In the case of COc1cc2oc(-c3cccc(C(=O)Nc4ccccc4)c3)cc(=O)c2c(O)c1OC, the growth is reported as 97.9% (inactive). In the case of Cc1ccc(/C=N/NC(=O)CSc2nc3ccccc3c(=O)n2Cc2ccc(S(N)(=O)=O)cc2)cc1, the growth is reported as 90.8% (inactive). With C#CCNC(=O)c1cccc2c1cc(C)n2-c1nc2c(c(NCc3ccccc3)n1)CCCC2 the growth was -30.4% (active). In the case of COc1ccccc1NC(=O)C1CC(c2ccc(F)cc2)=NO1 (stereo unspecified), the growth is reported as 89.8% (inactive). In the case of O=C1Nc2cc(-c3ccc(NC(=O)c4ccccc4)cc3)ccc2/C1=C/c1ccc[nH]1, the growth is reported as 51.1% (inactive). For C=CC(=O)N[C@@H](/C=C/C(=O)OCC)Cc1ccc(-c2cc(Cl)cc(Cl)c2)cc1, the growth was 20% (inactive). With Cc1ccc(NC(=O)c2cc(-c3nc4ccccc4s3)c(=O)n(NS(=O)(=O)c3ccc(Cl)cc3)c2N)cc1 the growth was 92.1% (inactive). For O=C1Nc2cc(-c3ccc(NC(=O)C4CC4)cc3)ccc2/C1=C/c1ccc[nH]1, the growth was 47.6% (inactive). O=S(=O)(NCCNc1nccc(-c2c(-c3cccc(F)c3)nc3sccn23)n1)c1ccccc1 was tested, and the growth was 53.3% (inactive). With O=C(NCCNc1nccc(-c2c(-c3cccc(F)c3)nc3sccn23)n1)c1ccc(Cl)cc1 the growth was 63.2% (inactive). In the case of COc1cc2oc(-c3cccc(C(=O)Nc4ccc(Cl)cc4)c3)cc(=O)c2c(O)c1OC, the growth is reported as 77.2% (inactive). With O=C1OC(Cc2ccccc2)C1c1ccccc1 (stereo unspecified) the growth was 97.5% (inactive). In the case of CC(=O)Nc1ccc(-n2cnc3cc(-c4ccc(OCCN5CCCCC5)cc4)ccc32)cc1, the growth is reported as 97.9% (inactive). With O=C(N/N=C/c1ccc(Oc2ccccc2)cc1)c1cnn2c1NC(c1ccccc1)C2 (stereo unspecified) the growth was 77.6% (inactive). For CCN(CC)CC[n+]1cc2cc(OC)c(OC)cc2c2ccc3cc4c(cc3c21)OCO4, the growth was 17.5% (inactive). With O=Cc1cc2ccccc2nc1Oc1ccc(C(F)(F)F)cc1 the growth was 82.4% (inactive). With Cc1cc2nc3c4cc(C=O)ccc4n(CCN(C)C)c3nc2cc1C the growth was 25.4% (inactive). In the case of N#Cc1cccc(-c2ccc3c(c2)NC(=O)/C3=C\c2ccc[nH]2)c1, the growth is reported as 25.2% (inactive). In the case of CCc1c(Cl)nc(N)nc1Nc1ccc(C)c(C)c1, the growth is reported as 89.2% (inactive). COc1cc(NC(C)CCCNC(=O)CCC(=O)NCCCNCCCCCCCCCCNCCCNC(=O)CCC(=O)NCCCC(C)Nc2cc(OC)cc3cccnc23)c2ncccc2c1 (stereo unspecified) was tested, and the growth was 73.7% [8 µM] (inactive). With Cc1ccccc1NS(=O)(=O)c1cccc(C(=O)Nc2ccc(Br)cc2)c1 the growth was 16.6% [25 µM] (inactive). With COc1cc(/C=C\C(=O)O)ccc1OCc1ccccc1 the growth was 115% (inactive). With CCCCCCCCOc1ccc(/C=N/Nc2cc(C)nc3ccc(Br)cc23)cc1 the growth was 85% (inactive). In the case of S=c1cc(S)c2cc(Br)ccc2[nH]1, the growth is reported as 105% (inactive). CCOC(=O)CSc1nc2ccccc2c(=O)n1Cc1ccc(S(N)(=O)=O)cc1 was tested, and the growth was 97.1% (inactive). C=C1C(=O)O[C@H]2[C@H]1CC/C(COC(=O)NCc1c[nH]c3ccc(Cl)cc13)=C\CC[C@@]1(C)O[C@@H]21 was tested, and the growth was -22.4% (active).

From PubChem BioAssay (NCI)
